Screens from PubChem.
Most compounds without a hit are left out; they make up all but 3.4% or so of the library.
ADAM17 inh – ADAM17 inhibitors, primary screen, biochemical, QFRET; Disintegrin and metalloproteinase domain-containing protein 17 (Homo sapiens), P78536; recombinant ADAM17, EDANS/DABCYL FRET peptide cleavage; inhibition, % at 6.95 µM; hit rate 0.83% among 370,000; AID 720648, 2013;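 active means inhibition above the mean of compounds lying between control limits plus 3 SD, set per campaign, cut at about 8.5% in these data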;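 further: 0% = DMSO-only wells as the low control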
CendR NRP1 mod – modulators of CendR peptide binding to NRP-1, primary screen, biochemical, fluorescence polarization, uHTS; Neuropilin-1 (Homo sapiens), O14786; FAM-RPARPAR peptide binding to NRP-1; inhibition, % at 25 µM; hit rate 0.85% among 360,000; AID 602438, 2012;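 active means inhibition or corrected inhibition above about 18%, plus a signal ratio from 0.5 to 1.5, limit read from the data, passing the limit was not always enough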
ADAM10 inh – human ADAM10 inhibitors, primary screen, biochemical, QFRET, HTS | inhibition, % at 7 µM | hit rate 0.62% among 370,000 | recombinant ADAM10, EDANS/DABCYL FRET peptide cleavage, 3 h | Disintegrin and metalloproteinase domain-containing protein 10 (Homo sapiens), O14672 | AID 720582, 2013;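 active means inhibition above a per-campaign cutoff equal to the mean of compounds falling between control-based bounds plus 3 SD, cut at about 20% in these data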;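 further: 0% = DMSO wells while the 100% control is not disclosed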
HGIII-sPLA2 inh – human group III sPLA2 inhibitors, primary screen, biochemical, QFRET, BODIPY PC-A2 liposome substrate. hit rate 0.56% among 370,000. inhibition, % at 12.2 µM. AID 743126, 2013. Group 3 secretory phospholipase A2 (Homo sapiens), Q9NZ20. QFRET BODIPY PC-A2 liposome hydrolysis, fluorescence;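 active means inhibition above mean plus 3 SD of compounds lying within the high and low control bounds, cut at about 19% in these data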;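 further: 0% = median of test compound wells and 100% = no enzyme DMSO wells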
Target sequence (Q9NZ20 whole entry, looked up): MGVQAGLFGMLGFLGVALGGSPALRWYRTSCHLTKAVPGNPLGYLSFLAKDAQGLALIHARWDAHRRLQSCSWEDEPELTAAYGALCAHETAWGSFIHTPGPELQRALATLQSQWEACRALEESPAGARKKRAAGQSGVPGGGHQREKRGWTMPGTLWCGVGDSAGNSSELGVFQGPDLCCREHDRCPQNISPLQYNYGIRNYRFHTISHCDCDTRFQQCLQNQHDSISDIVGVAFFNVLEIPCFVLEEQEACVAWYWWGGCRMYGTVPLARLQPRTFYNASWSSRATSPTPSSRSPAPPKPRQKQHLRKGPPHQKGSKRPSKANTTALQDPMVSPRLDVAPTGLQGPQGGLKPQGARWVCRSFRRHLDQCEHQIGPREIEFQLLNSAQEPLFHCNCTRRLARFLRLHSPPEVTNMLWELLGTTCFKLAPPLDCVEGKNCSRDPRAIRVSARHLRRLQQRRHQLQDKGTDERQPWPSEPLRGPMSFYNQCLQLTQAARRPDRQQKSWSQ
KLK7 zymogen act – proKLK7 zymogen activators, primary screen, biochemical, fluorescence intensity. Kallikrein-7 (Homo sapiens), P49862. purified proKLK7, EDANS-DABCYL substrate fluorescence; 100% is mature enzyme control, 0% vehicle. activation, % at 7 µM. hit rate 0.9% among 370,000;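 active means activation above the mean of all tested compounds plus 3 SD, computed per campaign excluding outliers beyond control limits, cut at about 13% in these data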
proKLK7 act conf – proKLK7 zymogen activators, confirmation, biochemical, fluorescence intensity, triplicate | shares compounds with KLK7 zymogen act | purified proKLK7, EDANS-DABCYL substrate fluorescence; scaled: vehicle 0, mature enzyme 100 | hit rate 68% among 3,200 | activation, % at 7 µM | AID 686949, 2013;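 active means activation, as change over the incubation, above the mean of all tested compounds plus 3 SD, cut at about 13% in these data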
EDANS interfere – EDANS-DABCYL substrate optical interference, artefact control for kallikrein-7 zymogen activator project, biochemical, fluorescence intensity, high throughput; shares compounds with KLK7 zymogen act; no enzyme, 4 h; solvent 0%, active enzyme control 100%; activation, % at 7 µM; hit rate 80% among 3,200; AID 686952, 2013;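 active means activation above the all-compound mean plus 3 SD, ignoring values outside control-based bounds, cut at about 4.8% in these data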;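 further: value is the 4 h activation minus the activation read at time zero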
K7 EDANS ctr – optically interferes with EDANS-DABCYL fluorescence, kallikrein-7 activator counter-screen. shares compounds with KLK7 zymogen act. EDANS-DABCYL peptide fluorescence interference, no enzyme. EC50, µM. hit rate 20% among 250. AID 720493;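 active means compounds that raise the fluorescence signal in this interference counterscreen, with EC50 at or below 10 µM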;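 further: intact quenched peptide substrate alone read at 355 nm excitation and 520 nm emission; signal is fluorescence gain from T0 to T4 after four hours at room temperature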
An asterisk follows results filed as active; i = inactive; x = no result given.

SMILES | ADAM17 inh | CendR NRP1 mod | ADAM10 inh | HGIII-sPLA2 inh | KLK7 zymogen act | proKLK7 act conf | EDANS interfere | others
O=C(CN1C(=O)[C@@H](Cc2ccccc2)N=C(c2ccccc2)c2ccccc21)NC1CCCCC1 | -3 | x | -1 | 0 | 0 | x | x
O=c1c2ccccc2nc(/C=C/c2ccc(O)cc2)n1-c1cccc(O)c1 | -77 | -60 | -196 | -54 | 214* | 207* | 78*
Nc1c(C(=O)NCc2ccco2)c2nc3ccccc3nc2n1CCN1CCOCC1 | i | -40 | i | -2 | 34* | -12 | -17
O=C(CNC(=O)OCc1ccccc1)NC(Cc1ccccc1)P(=O)(Oc1ccccc1)Oc1ccccc1 (stereo unspecified) | 4 | x | 12 | -27 | -1 | x | x
CC(=O)N1c2ccccc2C(c2ccccc2)=NCC1C(=O)NCc1ccccc1 (stereo unspecified) | -1 | x | -3 | 1 | 0 | x | x
Cc1cc(O)c2c(C)c(CC(=O)N3C[C@H]4C[C@@H](C3)c3cccc(=O)n3C4)c(=O)oc2c1 | -15 | -1 | -72 | 10 | -6 | x | x
Cc1nc2c(-c3ccccc3)c(C)nn2c(C)c1CCC(=O)N1CCC2(CC1)OCCO2 | 3 | -4 | 5 | -2 | 0 | x | x
CC[n+]1c(/C=C/C=C/c2ccc(N(C)C)cc2)sc2ccccc21 | -1 | -26 | 5 | 37* | 0 | x | x
CN(C)c1ccc(/C=C2/C(=N\O)C3CCN2CC3)cc1 | -22 | -12 | -56 | 19 | 56* | 130* | 153*
COc1ccc2c3c([nH]c2c1)C(C)=NCC3 | i | -133 | i | 3 | 54* | 58* | 72*
CCn1c(=O)cc(OCC(=O)N2CCC3(CC2)OCCO3)c2ccccc21 | 0 | 4 | -2 | 0 | 0 | x | x
CC1CN(CC(=O)c2ccccc2Cl)CC(C)O1 (stereo unspecified) | -2 | 0 | 5 | 6 | 16* | 0 | 0
COC(=O)C1=C(c2ccccc2OCc2ccccc2)C[C@@H]2CC[C@H]1N2C(=O)NCc1ccc(N(C)C)cc1 | 5 | 4 | 14 | 10 | 1 | x | x
COC(=O)C1=C(c2ccccc2OCc2ccccc2)C[C@@H]2CC[C@H]1N2C(=O)NCc1cccc(F)c1 | 1 | 4 | 3 | -6 | 1 | x | x
COc1c(C)cc(C(=O)C2CCCN(C3CCOCC3)C2)cc1C (stereo unspecified) | -3 | -6 | 1 | 3 | 0 | x | x
O=C(c1cc2c(s1)-c1ccccc1OC2)N1CCC2(CC1)OCCO2 | i | -3 | i | -9 | 50* | 63* | 75*
Cn1c(O)c(/C=C2\C=c3ccccc3=NC2=O)c(=O)n(C)c1=O | -33 | 9 | -89 | -1 | 13* | 14* | 12*
COC(=O)C(C)Oc1cc(C)cc2oc(=O)c3c(c12)CCC3 (stereo unspecified) | -203 | -1 | i | -7 | 16* | 7 | 12*
O=c1c2ccccc2nc(/C=C/c2ccc(O)cc2)n1-c1ccc(O)cc1 | -15 | -2 | -37 | -49 | 26* | 14* | 2 | K7 EDANS ctr=>23
COc1cc(O)c2c(c1)/C=C/C[C@H](O)[C@H](O)[C@@H](O)/C=C/C[C@H](C)OC2=O | -4 | x | -17 | 14 | 0 | x | x
COc1ccc2cc(C(=O)C3CCCN(C4CCOCC4)C3)ccc2c1 (stereo unspecified) | -473 | -8 | i | -2 | 139* | 4 | 20*
COc1ccc2c(c1)[nH]c1c(C)nccc12 | -336 | -1 | i | 1 | 47* | 20* | 11* | K7 EDANS ctr=i
c1cncc(-c2ccc3n2Cc2cnnn2-c2ccccc2-3)c1 | -33 | x | -118 | 0 | 0 | x | x
COC(=O)C1=C(c2ccc(Cl)c(C(F)(F)F)c2)C[C@@H]2CC[C@H]1N2C(=O)NCCCOC(C)C | x | 2 | x | x | x | x | x
COC(=O)C1=C(c2ccc(F)cc2OCc2ccccc2)C[C@@H]2CC[C@H]1N2C(=O)N1CCCC1 | 1 | 27* | 1 | -3 | 0 | x | x
SMILES | ADAM17 inh | CendR NRP1 mod | ADAM10 inh | HGIII-sPLA2 inh | KLK7 zymogen act | proKLK7 act conf | EDANS interfere | others
OC1CN2CCCC(O)C2C1O (stereo unspecified) | 2 | x | -6 | -1 | 1 | x | x
CC(=O)N1CCC2(CC1)CC(=O)c1cc(OCC(=O)N3CCN(C)CC3)ccc1O2 | -475 | -3 | i | 4 | 42* | 63* | 68*
O=c1[nH]c(=S)n(Cc2ccc(F)cc2)c(O)c1C=NCC1CCCO1 (stereo unspecified) | -2 | 1 | -7 | 0 | 0 | x | x
CCOC(=O)c1nsnc1NCCCl | -9 | 22* | -22 | 2 | -2 | x | x
CCOC(=O)c1c(N)n(Cc2ccco2)c2nc3ccccc3nc12 | i | -38 | i | -12 | 47* | 60* | 78*
CC[C@@]1(O)C(=O)OCc2c1cc1n(c2=O)Cc2cc3c(NC(=O)CN)cccc3nc2-1 | i | -8 | i | 3 | 350* | 109* | 99*
Cc1cc(C)cc(OCCOc2cccc(C=C3C(=O)NC(=O)NC3=O)c2)c1 | 0 | 3 | 1 | 5 | 0 | x | x
COc1ccc(-c2cc(=NCCC(=O)O)c3cc(C)ccc3o2)cc1 | i | 8 | i | -1 | 85* | 69* | 73*
CCCNC(=O)N1[C@H]2CC[C@@H]1C(C(=O)OC)=C(c1ccc(F)cc1F)C2 | 0 | 32* | 2 | 1 | -1 | x | x
COC(=O)C1=C(c2ccc(F)cc2OCc2ccccc2)C[C@@H]2CC[C@H]1N2C(=O)NCCOc1ccccc1 | 4 | 21 | 11 | -11 | 1 | x | x
CC(C)C(CN1CCC(C)(c2cccc(O)c2)[C@@H](C)C1)NC(=O)C1Cc2ccc(O)cc2CN1 (stereo partly specified) | -2 | x | -5 | -28 | 0 | x | x
